In the library only some 11% were active in any assay of this set; here they are far more common.
L3MBTL1 inh: qHTS Assay for the Inhibitors of L3MBTL1 | Lethal(3)malignant brain tumor-like protein 1 (Homo sapiens), Q9Y468 | AlphaScreen L3MBTL1–H3K9me1 peptide binding | Potency, µM (top dose mostly 57.1 µM), for inactives: at the top dose activity, negative = inhibition, usual class: inhibitors | actives 0.66% (n = 230,000) | AID 485360, 2010; further: on the % scale 0 is the no-effect control and ±100 the full control effect; nearly all actives have a fitted effect of over 60% in size
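First, the protein-peptide complex forms for 30 min at room temperature (L3MBTL1 50 nM, biotinylated H3K9me1 peptide 75 nM). Next, compounds are pin-transferred and incubated 30 min. Finally, AlphaScreen beads are added and read after 30 min.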
JMJD2A Tudor: qHTS Assay for Inhibitors of JMJD2A-Tudor Domain. Lysine-specific demethylase 4A (Homo sapiens), O75164. actives 4.4% (n = 390,000). Potency, µM (doses to about 114 µM), for the others: at the top dose activity change, negative = inhibition, actives largely listed as inhibitors. AlphaScreen JMJD2A-Tudor / H3K4me3 peptide binding; further: on the % scale 0 is the no-effect control and ±100 the full control effect; nearly all actives have a fitted effect of over 50% in size
BAZ2B inh: qHTS Assay for Inhibitors of BAZ2B; Bromodomain adjacent to zinc finger domain protein 2B (Homo sapiens), Q9UIF8; AlphaScreen BAZ2B-H3K14Ac peptide displacement; Potency, µM (doses to about 114 µM), for inactives: at the highest dose activity change, negative = inhibition, most hits filed as inhibitors; actives 4.4% (n = 360,000); AID 504333, 2011; further: on the % scale 0 is the no-effect control and ±100 the full control effect; nearly all actives have a fitted effect of over 60% in size
Target sequence (Q9UIF8 whole entry, looked up, the tested form may be a part): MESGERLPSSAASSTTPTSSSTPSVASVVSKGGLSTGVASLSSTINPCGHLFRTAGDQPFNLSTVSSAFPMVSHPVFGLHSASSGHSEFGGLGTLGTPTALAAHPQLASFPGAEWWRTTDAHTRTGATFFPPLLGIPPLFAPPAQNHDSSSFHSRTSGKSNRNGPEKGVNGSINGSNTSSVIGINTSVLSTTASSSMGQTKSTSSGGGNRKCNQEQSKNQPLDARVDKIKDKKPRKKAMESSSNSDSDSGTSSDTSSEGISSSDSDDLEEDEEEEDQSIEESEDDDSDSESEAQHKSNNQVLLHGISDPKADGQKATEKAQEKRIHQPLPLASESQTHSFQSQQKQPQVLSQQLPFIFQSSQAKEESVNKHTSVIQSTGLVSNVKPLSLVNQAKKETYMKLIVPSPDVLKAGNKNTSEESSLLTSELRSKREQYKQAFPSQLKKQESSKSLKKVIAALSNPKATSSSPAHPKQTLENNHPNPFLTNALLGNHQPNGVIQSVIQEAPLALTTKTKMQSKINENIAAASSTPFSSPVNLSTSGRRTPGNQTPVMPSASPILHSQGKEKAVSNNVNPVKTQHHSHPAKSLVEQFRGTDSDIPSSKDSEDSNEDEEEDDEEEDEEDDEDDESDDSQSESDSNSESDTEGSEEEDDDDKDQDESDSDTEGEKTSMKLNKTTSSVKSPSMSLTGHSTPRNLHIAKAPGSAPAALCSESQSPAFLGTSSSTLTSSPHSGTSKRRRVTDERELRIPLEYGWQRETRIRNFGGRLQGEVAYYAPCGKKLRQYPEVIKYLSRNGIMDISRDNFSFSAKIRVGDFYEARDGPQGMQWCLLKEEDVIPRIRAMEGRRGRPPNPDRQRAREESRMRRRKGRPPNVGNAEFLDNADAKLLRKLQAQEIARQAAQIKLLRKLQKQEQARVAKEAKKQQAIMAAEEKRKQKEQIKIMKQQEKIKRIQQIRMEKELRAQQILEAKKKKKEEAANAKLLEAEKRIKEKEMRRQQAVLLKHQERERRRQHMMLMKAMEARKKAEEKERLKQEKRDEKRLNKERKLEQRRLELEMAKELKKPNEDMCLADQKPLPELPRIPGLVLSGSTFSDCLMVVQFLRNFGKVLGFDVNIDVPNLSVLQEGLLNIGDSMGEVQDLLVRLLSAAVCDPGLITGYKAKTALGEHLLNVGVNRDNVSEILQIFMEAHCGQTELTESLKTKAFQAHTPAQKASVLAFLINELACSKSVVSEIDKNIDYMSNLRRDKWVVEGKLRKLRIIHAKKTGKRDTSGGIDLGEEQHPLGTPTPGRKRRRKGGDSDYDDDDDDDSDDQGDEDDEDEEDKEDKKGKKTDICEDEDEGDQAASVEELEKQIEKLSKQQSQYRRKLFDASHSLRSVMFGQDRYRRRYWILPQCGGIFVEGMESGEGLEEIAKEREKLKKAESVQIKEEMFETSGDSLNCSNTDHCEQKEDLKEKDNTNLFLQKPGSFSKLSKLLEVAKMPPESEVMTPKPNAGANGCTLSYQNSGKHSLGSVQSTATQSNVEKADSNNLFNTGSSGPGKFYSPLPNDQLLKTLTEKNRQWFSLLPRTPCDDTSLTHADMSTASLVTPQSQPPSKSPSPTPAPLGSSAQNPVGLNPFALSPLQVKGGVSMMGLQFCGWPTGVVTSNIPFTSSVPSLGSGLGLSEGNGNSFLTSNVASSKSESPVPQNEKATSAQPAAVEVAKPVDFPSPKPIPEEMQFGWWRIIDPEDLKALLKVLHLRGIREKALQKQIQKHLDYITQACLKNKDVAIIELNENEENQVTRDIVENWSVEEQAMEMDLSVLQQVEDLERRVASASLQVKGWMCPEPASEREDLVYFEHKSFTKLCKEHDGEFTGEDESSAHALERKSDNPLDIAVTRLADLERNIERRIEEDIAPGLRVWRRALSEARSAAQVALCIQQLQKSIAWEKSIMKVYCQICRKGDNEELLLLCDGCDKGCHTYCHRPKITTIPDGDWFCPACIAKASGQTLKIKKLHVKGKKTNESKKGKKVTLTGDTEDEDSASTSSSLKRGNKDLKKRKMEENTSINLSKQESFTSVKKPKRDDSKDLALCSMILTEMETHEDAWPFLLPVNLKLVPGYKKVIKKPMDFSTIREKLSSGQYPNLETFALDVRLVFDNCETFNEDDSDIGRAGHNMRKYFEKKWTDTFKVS
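Compounds, titrated to a top concentration of 110 uM, were incubated 30 min at room temperature with preformed BAZ2B/acetyl-K14 H3 peptide complex (50 nM each). Proximity signal was measured by AlphaScreen after 20 min with beads.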
G9a block: qHTS Assay for Inhibitors of Histone Lysine Methyltransferase G9a; Histone-lysine N-methyltransferase EHMT2 (Homo sapiens), Q96KQ7; G9a H3K9 monomethylation, AlphaScreen, 2 h; Potency, µM (doses to about 102 µM), for inactives: top-dose activity, negative = inhibition, actives largely listed as inhibitors; actives 8.8% (n = 350,000); AID 504332, 2011; further: on the % scale 0 is the no-effect control and ±100 the full control effect; nearly all actives have a fitted effect of over 75% in size
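G9a (20 nM) preincubated 15 min RT with compounds, then 500 nM biotinylated H3K9 peptide and 20 uM SAM added; 2 h RT reaction. Monomethyl-H3K9 product detected by AlphaScreen with anti-H3K9me1 antibody, streptavidin donor and anti-rabbit IgG acceptor beads.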
HP1b binding inh: HTS for Inhibitors of HP1-beta Chromodomain Interactions with Methylated Histone Tails; Chromobox protein homolog 1 (Homo sapiens), P83916; AlphaScreen HP1-beta / biotin-H3K9me3 peptide binding; Potency, µM (highest dose often 114 µM), inactives show at the top dose activity change, negative = inhibition, usual class: inhibitors; actives 0.56% (n = 390,000); AID 540317, 2011; further: nearly all actives have a fitted effect of over 70% in size
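Compound inhibition of the preformed complex between 50 nM HP1-beta and 50 nM biotinylated H3K9me3 peptide was read by AlphaScreen. Buffer was PBS pH 7.4 with 0.01% Tween-20. Incubations ran 30 min at room temperature, with 10 ug/mL donor/acceptor beads.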
* = called active by the depositor; [ ] = remark or other dose. The call rests on the fitted dose curve; in most records, active means well fitted inhibition curve with a large enough effect; inconclusive means small, poorly fitted or top-dose-only effect; inactive means no such curve, though single readings can be large or run the other way. Potency means the concentration at half of the fitted maximal effect.

Results for Cc1ccc(NNC(=O)Nc2ccc(Cl)cc2)nn1 ?
JMJD2A Tudor: 79µM*; BAZ2B inh: -23%; G9a block: 4µM*; HP1b binding inh: inconclusive

How did CN(C)c1ccc(C=C2SC(=S)NC2=O)cc1 do in these assays?
JMJD2A Tudor: inconclusive; HP1b binding inh: -10%[57 µM]

How did COc1cc(NC(=O)c2ccc3c(Cl)c4c(nc3c2)CCC4)cc(OC)c1OC do in these assays?
JMJD2A Tudor: -21%; BAZ2B inh: -3%; G9a block: 28µM*; HP1b binding inh: 18%

How did C=CCc1ccccc1OCC(O)CNC(C)C (centres undefined) do in these assays?
L3MBTL1 inh: 3%; JMJD2A Tudor: -17%; BAZ2B inh: -12%; G9a block: inconclusive; HP1b binding inh: 14%

Results for COC(=O)CN1C(=O)CSc2ccc(S(=O)(=O)Nc3cccc(Cl)c3C)cc21 ?
JMJD2A Tudor: -9%; BAZ2B inh: -9%; G9a block: -8%[59 µM]; HP1b binding inh: 37%

What do the screens show for `C/C(=N\Nc1ccc([N+](=O)[O-])cc1)c1ccc(N2CCOCC2)cc1`?
L3MBTL1 inh: 3%; JMJD2A Tudor: 4%; BAZ2B inh: -3%; HP1b binding inh: 6%

Results for CCN(CC)S(=O)(=O)c1ccc(C(=O)NCc2n[nH]c(=S)n2-c2ccc(Cl)c(Cl)c2)cc1 ?
JMJD2A Tudor: -31%; BAZ2B inh: -37%; G9a block: 16µM*; HP1b binding inh: 1%

How did COc1ccc(OC)c(-c2noc(N3CCN(c4cc(C)ccc4C)CC3)n2)c1 do in these assays?
JMJD2A Tudor: -22%; BAZ2B inh: -16%; G9a block: -2%[59 µM]; HP1b binding inh: 8%

How did C/C(=N\NC(=O)C1COc2ccccc2O1)c1ccc(C)o1 (centres undefined) do in these assays?
JMJD2A Tudor: -21%; BAZ2B inh: 2%; G9a block: -16%; HP1b binding inh: 31%

How did C=CCn1c(C)c(C(C)=O)c(N2CCN(C(c3ccccc3)c3ccccc3)CC2)nc1=S do in these assays?
L3MBTL1 inh: -8%; JMJD2A Tudor: -22%[57.1 µM]; BAZ2B inh: -33%; G9a block: -1%; HP1b binding inh: 19%

Results for COc1cc(NS(=O)(=O)c2ccc(N/C=C(\C=O)c3nc4ccccc4o3)cc2)nc(OC)n1 ?
L3MBTL1 inh: 6%; JMJD2A Tudor: 79µM*; BAZ2B inh: 79µM*; G9a block: 35µM*; HP1b binding inh: 6%

Results for Cc1noc(NS(=O)(=O)c2ccc(NC(=O)CSc3nc4c(cc3C#N)CCCCC4)cc2)c1C ?
JMJD2A Tudor: -34%; BAZ2B inh: -8%; G9a block: 79µM*; HP1b binding inh: -8%

How did NC(=O)c1c(NC(=O)Cn2cnc([N+](=O)[O-])n2)sc2c1CCCC2 do in these assays?
JMJD2A Tudor: -18%; BAZ2B inh: -28%; G9a block: inconclusive; HP1b binding inh: 11%[57 µM]

Results for Cc1cccc(C(=O)Nc2cccc(C(=O)N3CCOCC3)c2)c1 ?
JMJD2A Tudor: -8%; BAZ2B inh: 2%; G9a block: 12%[59 µM]; HP1b binding inh: 22%

How did Cc1nn2c(=O)cc(COc3ccc(/C=C(\C#N)C(=O)Nc4ccc(F)cc4)cc3)nc2s1 do in these assays?
JMJD2A Tudor: -7%; BAZ2B inh: -24%; G9a block: 4%[59 µM]; HP1b binding inh: 64%

Results for O=C(c1noc2c1CCCC2)N1CCc2c([nH]c3ccccc23)C1c1ccccn1 (centres undefined) ?
L3MBTL1 inh: -12%; JMJD2A Tudor: inconclusive; BAZ2B inh: inconclusive; G9a block: 50µM*; HP1b binding inh: inconclusive

Results for O=C(NCc1cccnc1)/C(=C/c1ccc(-c2ccc(Cl)cc2)o1)S(=O)(=O)c1ccccc1 ?
L3MBTL1 inh: -9%; JMJD2A Tudor: inconclusive; BAZ2B inh: inconclusive; G9a block: 0%[59 µM]; HP1b binding inh: -9%

How did CN1CCc2c(sc(NC(=O)c3ccc(S(=O)(=O)N4CCOCC4)cc3)c2C(N)=O)C1 do in these assays?
L3MBTL1 inh: -1%; JMJD2A Tudor: -27%; BAZ2B inh: 1%; G9a block: 40µM*; HP1b binding inh: 20%

How did COc1ccc(C(=O)N2CCCC(C(=O)O)C2)c2ccccc12 (centres undefined) do in these assays?
JMJD2A Tudor: 1%; BAZ2B inh: -6%; G9a block: 45µM*; HP1b binding inh: 23%

Results for CCOc1ccc(NC(=O)NCCCN2CCN(c3ccc(OC)cc3)CC2)cc1 ?
JMJD2A Tudor: inconclusive; BAZ2B inh: -37%; G9a block: inconclusive; HP1b binding inh: -4%

Results for CN(C)S(=O)(=O)N(CC(=O)N(Cc1ccccc1)Cc1ccccc1)c1ccccc1 ?
JMJD2A Tudor: inconclusive; BAZ2B inh: 56µM*; G9a block: -4%[59 µM]; HP1b binding inh: 8%

What do the screens show for `CNC(C)C#Cc1ccc2oc3cccc(OC)c3c(=O)c2c1` (centres undefined)?
L3MBTL1 inh: -2%; JMJD2A Tudor: -15%; BAZ2B inh: -23%; G9a block: 45µM*; HP1b binding inh: 27%

How did CCOc1ccc(OCC)c(Nc2cc(C)nc3nc(-c4ccco4)nn23)c1 do in these assays?
JMJD2A Tudor: -8%; BAZ2B inh: -10%; G9a block: -3%[59 µM]; HP1b binding inh: 21%

How did NS(=O)(=O)c1ccc(NC(=S)NC(=O)c2ccc3c(c2)OCO3)cc1 do in these assays?
L3MBTL1 inh: 9%; JMJD2A Tudor: 10%; BAZ2B inh: -22%; G9a block: 40µM*; HP1b binding inh: 17%

How did COc1ccccc1C1=NNC(=Nc2cccc(S(=O)(=O)N(C)C)c2)SC1 do in these assays?
L3MBTL1 inh: inconclusive; JMJD2A Tudor: -21%; BAZ2B inh: inconclusive; G9a block: 16µM*; HP1b binding inh: inconclusive

What do the screens show for `O=C(N/N=C/C=C\c1ccccc1[N+](=O)[O-])c1ccncc1`?
JMJD2A Tudor: -9%; BAZ2B inh: 18%; G9a block: -35%; HP1b binding inh: 16%

What do the screens show for `CC1C(=O)N2CCCc3cc(S(=O)(=O)Nc4ccccc4C(N)=O)cc1c32` (centres undefined)?
L3MBTL1 inh: -1%; JMJD2A Tudor: -10%; BAZ2B inh: -1%; G9a block: 45µM*; HP1b binding inh: 11%

How did Cc1cc(NS(=O)(=O)c2ccc(NC(=O)c3cnc4scc(C)n4c3=O)cc2)nc(C)n1 do in these assays?
L3MBTL1 inh: 20%; JMJD2A Tudor: -19%; BAZ2B inh: 9%; G9a block: inconclusive; HP1b binding inh: 18%

How did COc1ccc(NCc2nnc(SCc3ccc(Cl)cc3)n2-c2ccccc2)cc1 do in these assays?
L3MBTL1 inh: inconclusive; JMJD2A Tudor: 45µM*; BAZ2B inh: 22µM*; G9a block: inconclusive; HP1b binding inh: inconclusive

Assay outcomes (PubChem)
